Data published in PubChem BioAssay (Tox21).
Records with an inconclusive call do not appear. Activity calls are given as the source filed them. Unless noted, the call rests on the fitted dose curve; in most records, active means well fitted curve in the direction sought with a large enough effect in the repeat runs; inconclusive means weak or mixed curves; inactive means flat fitted curve, though single readings scatter.

What was measured:
[1] = qHTS assay to test for compound auto fluorescence at 535 nm (green) in HEK293 cells (AID 720680)
[2] = qHTS assay to test for compound auto fluorescence at 460 nm (blue) in HEK293 cell free culture (AID 720681)
Summary of the method: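 Compounds were added to cell-free DMEM with 10% FBS and fluorescence read directly. The blue channel used 405 nm excitation and 460 nm emission, with triamterene as the reference fluorophore.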

[3] = qHTS assay to test for compound auto fluorescence at 535 nm (green) in HEK293 cell free culture (AID 720682)
Summary of the method: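 DMEM + 10% FBS, cell-free; cpd or DMSO pinned in; Ex485/Em535 read; output as fluorescein-equivalent signal.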

[4] = qHTS assay to test for compound auto fluorescence at 590 nm (red) in HepG2 cell free culture (AID 720684)
Summary of the method: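 Compounds are added to culture medium (MEM, 10% FBS) lacking cells, then fluorescence is read at excitation 540 nm, emission 590 nm, with Rose Bengal sodium as the equivalency standard.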

[5] = qHTS assay to test for compound auto fluorescence at 535 nm (green) in HepG2 cell free culture (AID 720686)
[6] = qHTS assay to test for compound auto fluorescence at 460 nm (blue) in HepG2 cells (AID 720687)
Summary of the method: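 HepG2 cells in MEM with 10% FBS, attached overnight at 37 C, were exposed to compound or DMSO for 1 hr at 37 C, 5% CO2. Blue fluorescence was read at 405/460 nm, with triamterene as reference fluorophore.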

[7] = target: Glucocorticoid receptor (Homo sapiens) (UniProt P04150); test: qHTS assay to identify small molecule agonists of the glucocorticoid receptor (GR) signaling pathway (AID 720691; active means well fitted activation curve with a large enough effect in the signal ratio in the repeat runs, not every such curve was filed as active; the % refers to the signal ratio)
Sequence of Glucocorticoid receptor (Homo sapiens) (P04150 whole entry, looked up): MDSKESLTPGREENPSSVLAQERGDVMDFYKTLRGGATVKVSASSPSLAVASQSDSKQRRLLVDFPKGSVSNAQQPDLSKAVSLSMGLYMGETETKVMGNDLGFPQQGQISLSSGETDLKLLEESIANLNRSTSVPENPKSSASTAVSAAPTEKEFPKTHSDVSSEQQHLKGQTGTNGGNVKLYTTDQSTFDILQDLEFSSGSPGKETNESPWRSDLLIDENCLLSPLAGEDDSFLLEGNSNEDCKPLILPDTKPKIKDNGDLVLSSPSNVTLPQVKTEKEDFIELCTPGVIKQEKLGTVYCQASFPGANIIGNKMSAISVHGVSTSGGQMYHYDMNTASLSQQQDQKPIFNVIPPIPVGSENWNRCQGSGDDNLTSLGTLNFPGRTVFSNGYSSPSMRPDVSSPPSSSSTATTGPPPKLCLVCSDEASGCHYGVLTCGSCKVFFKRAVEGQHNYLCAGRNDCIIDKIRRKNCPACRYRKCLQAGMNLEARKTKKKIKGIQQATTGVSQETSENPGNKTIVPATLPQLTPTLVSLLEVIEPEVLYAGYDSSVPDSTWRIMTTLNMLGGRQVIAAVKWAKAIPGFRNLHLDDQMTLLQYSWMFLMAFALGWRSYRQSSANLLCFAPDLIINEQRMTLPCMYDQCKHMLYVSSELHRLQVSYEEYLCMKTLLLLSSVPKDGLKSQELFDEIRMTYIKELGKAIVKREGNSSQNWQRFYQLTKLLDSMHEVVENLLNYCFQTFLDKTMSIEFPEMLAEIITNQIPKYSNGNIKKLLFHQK
Summary of the method: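 Fluorescence intensity from LiveBLAzer B/G FRET substrate (2 h, room temperature) reports beta-lactamase expression driven by the glucocorticoid response element in GR-bla HeLa cells after 18 h compound exposure at 37 C.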

[8] = qHTS assay to test for compound auto fluorescence at 460 nm (blue) in HepG2 cell free culture (AID 720685)
Summary of the method: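 Compound (23 nL) or DMSO pinned into cell-free MEM with 10% FBS; blue fluorescence read at 405/460 nm excitation/emission, expressed as auto-fluorescence equivalency to triamterene.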

[9] = target: Glucocorticoid receptor (Homo sapiens) (UniProt P04150); test: qHTS assay to identify small molecule antagonists of the glucocorticoid receptor (GR) signaling pathway (AID 720692; active means well fitted inhibition curve with a large enough effect in the signal ratio in the repeat runs, not every such curve was filed as active; the % refers to the signal ratio)
Summary of the method: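 HeLa GR-bla cells; cmpd + dex 5 nM final, 18 h 37 C; LiveBLAzer B/G FRET substrate 2 h RT; fluorescence intensity read. Antagonist mode, qHTS.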

[10] = qHTS assay to test for compound auto fluorescence at 590 nm (red) in HEK293 cell free culture (AID 720683)
Summary of the method: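 Cell-free wells of DMEM with 10% FBS received compound, and intrinsic fluorescence was read at excitation/emission 540/590 nm. Values expressed as equivalence to Rose Bengal sodium.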
On the % scale 0 is the no-effect control and ±100 the full control effect.

Nc1nc2ccc(OC(F)(F)F)cc2s1
inactive: outcome [1] | Potency [2] | outcome [3] | outcome [4] | outcome [5] | Potency [6] | Potency [7]

O=CNNC=O
inactive: outcome [1] | Potency [2] | outcome [3] | outcome [4] | Potency [8] | outcome [5] | Potency [6] | Potency [7] | Potency [9]

CC(=O)Oc1cccc(O)c1
inactive: outcome [1] | Potency [2] | outcome [3] | outcome [4] | Potency [8] | Potency [6] | Potency [7]

CCCCCCC(O)CCCCCCCCCCC(=O)OC (stereo not given)
inactive: outcome [1] | Potency [2] | outcome [3] | outcome [4] | Potency [8] | outcome [5] | Potency [6] | Potency [7]

COc1ccc(C)cc1
inactive: outcome [1] | Potency [2] | outcome [3] | Potency [8] | outcome [5] | Potency [6] | Potency [7]

O=C(O)c1ccc(O)cc1O
inactive: outcome [1] | Potency [2] | outcome [3] | outcome [4] | Potency [8] | Potency [6] | Potency [7]

O=C(c1ccccc1)c1ccc(O)cc1
inactive: outcome [1] | Potency [2] | outcome [3] | outcome [4] | Potency [8] | outcome [5] | Potency [6] | Potency [7] | Potency [9]

C=CC(=O)O
inactive: outcome [1] | Potency [2] | outcome [3] | outcome [4] | Potency [8] | outcome [5] | Potency [6] | Potency [7] | Potency [9]

COC(OC)OC
inactive: outcome [1] | Potency [2] | outcome [3] | outcome [4] | Potency [8] | outcome [5] | Potency [6] | Potency [7]

C1=CCC2CC=CC2C1 (stereo not given)
inactive: outcome [1] | Potency [2] | outcome [3] | outcome [4] | Potency [8] | outcome [5] | Potency [6] | Potency [7] | Potency [9]

CC1=CC[C@@H]2C[C@H]1C2(C)C
inactive: fluorescence, % of fluorescein [1] -0.149% [at 18.6 µM] | fluorescence, % of fluorescent control [2] 0.0118% [at 18.6 µM] | activity change [3] -0.0302% [at 18.6 µM] | fluorescence, % of Rose Bengal [4] 0.0249% [at 18.6 µM] | fluorescence, % of fluorescent control [6] -0.0004% [at 18.6 µM]

COc1ccc(-n2nc(C(F)F)cc2-c2ccc(S(C)=O)cc2)cc1 (stereo not given)
inactive: outcome [1] | Potency [2] | outcome [3] | outcome [4] | outcome [5] | Potency [6] | Potency [7]

O=C(O)/C=C/c1ccc(O)c(O)c1
inactive: outcome [1] | outcome [3] | outcome [10] | outcome [4] | Potency [8] | Potency [6] | Potency [7] | Potency [9]

CC(C)(C)CCCCCCOC(=O)c1ccccc1C(=O)OCCCCCCC(C)(C)C
inactive: outcome [1] | Potency [2] | outcome [3] | outcome [4] | Potency [8] | outcome [5] | Potency [6] | Potency [7]

[Cl][Nd]([Cl])[Cl]
inactive: outcome [1] | Potency [2] | outcome [3] | outcome [4] | Potency [8] | outcome [5] | Potency [6] | Potency [7]

CC(C)COC(=O)c1ccc(O)cc1
inactive: outcome [1] | Potency [2] | outcome [3] | outcome [4] | outcome [5] | Potency [6] | Potency [7]

Cc1ccccc1S(N)(=O)=O
inactive: outcome [1] | Potency [2] | outcome [3] | outcome [4] | Potency [8] | Potency [6] | Potency [7] | Potency [9]

CN=C(N)NC(=O)Nc1c(C)cccc1C
inactive: outcome [1] | Potency [2] | outcome [3] | outcome [4] | Potency [8] | outcome [5] | Potency [6] | Potency [7] | Potency [9]

COc1cc(OC)c2ccc(=O)oc2c1
inactive: outcome [1] | outcome [3] | outcome [10] | outcome [4] | outcome [5]

O=C(Oc1ccccc1)c1ccc2ccccc2c1O
inactive: outcome [1] | Potency [2] | outcome [3] | outcome [4] | Potency [8] | outcome [5] | Potency [6] | Potency [7]

CC(=O)NNC(C)=O
inactive: outcome [1] | Potency [2] | outcome [3] | outcome [4] | outcome [5] | Potency [6] | Potency [7] | Potency [9]

CSSc1ccoc1C
inactive: outcome [1] | Potency [2] | outcome [3] | outcome [4] | Potency [8] | Potency [6] | Potency [7]

Nc1ccc(F)cc1
inactive: outcome [1] | Potency [2] | outcome [3] | outcome [4] | Potency [8] | outcome [5] | Potency [6] | Potency [7] | Potency [9]

CC[C@H]1OC(=O)[C@H](C)[C@@H](O[C@H]2C[C@@](C)(OC)[C@@H](O)[C@H](C)O2)[C@H](C)[C@@H](O[C@@H]2O[C@H](C)C[C@H](N(C)C)[C@H]2O)[C@](C)(O)C[C@@H](C)C(=O)[C@H](C)[C@@H](O)[C@]1(C)O
inactive: outcome [1] | Potency [2] | outcome [3] | outcome [4] | outcome [5] | Potency [6]

O=C1OC[C@H](Cc2cccc(O)c2)[C@H]1Cc1cccc(O)c1
inactive: outcome [1] | Potency [2] | outcome [3] | outcome [4] | Potency [8] | Potency [6] | Potency [7]
